Experimental findings from PubChem BioAssay are described below.

The first experiment is described as follows: COS7 lysate on small-molecule microarray, probe aHis, 635 nm (AID 1123).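 Also: z-score combines 667nm fluorescence intensity with signal-to-noise per printed compound spot.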 The conditions noted are these: COS7 cell lysate, fluorescence, higher = more signal.
`COc1ccc([Si](C)(C)[C@H]2[C@H](CC(=O)N3CCC[C@H]3CO)O[C@@]3(C(=O)N(Cc4ccc(N5CCCCC5=O)cc4)c4ccccc43)[C@@H]2C)cc1` registered a composite z-score of 1.27.

In turn, `C=CCC(OC(C)=O)[C@@H]1[C@@H](N(Cc2cccc3ccccc23)C(=O)Cc2ccc(OC)cc2)c2cc(OCCCO)ccc2N1C(=O)c1ccc2ccccc2c1` (some centres not stated) showed a composite z-score of 0.481.

Consider `NC(=O)NCC#Cc1ccc2c(c1)[C@]1(C(=O)N2)[C@H](c2ccc(OCCO)cc2)N2[C@H](c3ccccc3)[C@H](c3ccccc3)OC(=O)[C@H]2[C@@H]1C(=O)O`, for which the composite z-score amounted to 0.157.

As for `O=C1O[C@H](c2ccccc2)[C@H](c2ccccc2)N2[C@H]1[C@@H](C(=O)N1CCN(c3ncccn3)CC1)[C@]1(C(=O)Nc3ccc(C#CCCO)cc31)[C@H]2c1ccc(O)cc1`, the composite z-score was 1.88.

As for `C=C(CCCC)/C(=C/C[C@H](OC(=O)c1ccncc1)c1cccc(OCCO)c1)c1cnc2ccccc2c1`, the composite z-score was 1.17.

`O=C(N1CCOCC1)[C@@]1(Cc2ccccc2)COC(c2ccc(OCCCO)cc2)=N1` displayed a composite z-score of 2.7.

With `C=CCC(OC(C)=O)[C@@H]1[C@@H](N(Cc2ccc(-c3cccc(C(F)(F)F)c3)o2)C(=O)c2ccc(-c3ccccc3)cc2)c2cc(OCCCO)ccc2N1C(=O)c1ccc2ccccc2c1` (some centres not stated), the composite z-score was 0.234.

In turn, `[N-]=[N+]=NCc1ccccc1[C@@H]1OC(c2ccc(OCCCO)cc2)=N[C@]1(Cc1ccccc1N=[N+]=[N-])C(=O)NCC(O)CO` (some centres not stated) registered a composite z-score of 3.16.

In the case of `CCCNC(=O)[C@@]1(c2ccc([N+](=O)[O-])cc2)CC(=O)N(C(C)C)[C@@H]1c1ccc(CO)cc1`, the composite z-score was 1.7.

Compound `CC(C)N1C(=O)C[C@@](C(=O)NCCN2CCOCC2)(c2ccc([N+](=O)[O-])cc2)[C@H]1c1ccc(CO)cc1` yielded a composite z-score of 2.2.

For the compound `CCCC[C@H]1OB(O)C[C@H]2C1=C(COc1ccccc1)C[C@H]1C(=O)C=CC(=O)[C@H]12`, the composite z-score is -0.145.

Compound `CC(C)[Si](C#CCCc1ccccc1)(O[C@H](c1ccccc1)c1cn(Cc2ccccc2)nn1)C(C)C` registered a composite z-score of 1.12.

Another experiment is described as follows: probe aLAP1 signal on lysate-treated microarray – cell lysate, small-molecule microarray, COS7 lysate, primary screen (AID 1124).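 Also: lysate comes from COS7 cells expressing LAP1 and is applied at 0.3 µg/mL; score merges spot fluorescence near 667 nm with signal-to-noise over triplicate slides.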 The conditions noted are these: probe aLAP1, fluorescence, higher = more signal.
As to `C[C@@H]1ON(c2ccccc2)[C@H](c2ccccc2)[C@H]1C(=O)O`, the composite z-score stood at 0.361.

As for `C[C@]1(C(=O)O)c2ccccc2C(=O)N(Cc2cc(F)cc(C(F)(F)F)c2)[C@H]1c1ccc(CO)cc1`, the composite z-score was -0.276.

`COCCOC(=O)N1C(=O)[C@@]2(c3cc(C#CCCO)ccc31)[C@H](c1ccccc1OCCO)N1[C@H](c3ccccc3)[C@H](c3ccccc3)OC(=O)[C@H]1[C@@H]2C(N)=O` yielded a composite z-score of 0.128.

`O=C1[C@H]2C=C(I)[C@H](C[C@@H]2OCCCCCCO)[C@@]12CO2` had a composite z-score of -0.16.

`C=CCOC(=O)[C@@H]1[C@H]2C(=O)O[C@H](c3ccccc3)[C@H](c3ccccc3)N2[C@H](c2ccc(OCCOC(=O)[C@H]3C[C@H]4C(=O)N[C@@H](CCCCN(C)C)C(=O)N4[C@H]3c3ccc(O)cc3)cc2)[C@@]12C(=O)Nc1ccc(I)cc12` had a composite z-score of 0.148.

For `O=C(NCc1ccccc1)[C@@H]1c2ccccc2C(=O)N(Cc2cc(C(F)(F)F)cc(C(F)(F)F)c2)[C@H]1c1ccc(CO)cc1`, the composite z-score is 0.92.

With `CCCC[C@H]1C[C@@H]1[C@@H]1N(C(C)=O)[C@H](c2cccc(OC)c2)CC12CC2`, the composite z-score amounted to 0.603.

The compound `CCOC(=O)C1=CCC(c2cc3ccccc3[nH]2)N(CCN2CC(C(=O)OCC)=CCC2c2cc3ccccc3[nH]2)C1` (configuration not stated) yielded a composite z-score of 0.674.

`C=C(CCCC)/C(=C/C[C@H](OC(C)=O)c1cccc(OCCO)c1)c1cnc2ccccc2c1` had a composite z-score of -0.207.

In the case of `CCCN1C(=O)[C@@]2(c3ccc([N+](=O)[O-])cc3)CC(=O)N(CC34CC5CC(CC(C5)C3)C4)[C@@H]2c2ccc(CO)cc21`, the composite z-score is -0.193.

The compound `COc1ccc(C(O)C2C=CC3C(=O)N(c4ccccc4)C(=O)C3N2Nc2ccc(C#N)cc2)cc1OCc1ccccc1` (configuration not stated) registered a composite z-score of 1.17.

`CC(C)NC(=O)[C@@]1(c2ccc([N+](=O)[O-])cc2)CC(=O)N(CC23CC4CC(CC(C4)C2)C3)[C@@H]1c1ccc(CO)cc1` came in with a composite z-score of 0.885.

Take `CC1=C([C@H](O)CCc2ccccc2)[C@H](CO)n2c(=O)n(-c3ccccc3)c(=O)n2C1`: the composite z-score was -0.603.

Compound `O=C(NC1CC1)[C@@H]1c2ccccc2C(=O)N(Cc2cc(C(F)(F)F)cc(C(F)(F)F)c2)[C@H]1c1ccc(CO)cc1` gave a composite z-score of 0.174.

Consider `COC(=O)[C@@]1(Cc2ccccc2)N=C(c2ccc(OCCCO)cc2)O[C@H]1c1ccccc1CN=[N+]=[N-]`, for which the composite z-score is -0.415.

As to `O=C1c2ccccc2[C@@]2(Cc3ccccc3N(Cc3ccccc3)C2=O)[C@H](c2ccc(CO)cc2)N1Cc1ccccc1Cl`, the composite z-score was found to be 0.147.

Take `CC(C)C[C@H]1NC(=O)C([C@@H](C)OCc2ccccc2)NC(=O)[C@@]23C(=O)N[C@@H](Cc4ccccc4)C2[C@H](C)[C@@]2(C)O[C@H]2C3/C=C/C/C=C\CNC1=O` (some centres not stated): the composite z-score worked out at 0.653.

The compound `CC(C)=CCCC(C)=CC(O)C1C=CC2C(=O)NC(=O)C2N1Nc1ccc(Cl)cc1Cl` (configuration not stated) returned a composite z-score of 1.36.

`CCCCC(=C=CC[C@H](O)c1ccc(CO)o1)CCO` came in with a composite z-score of -0.311.

Consider `CCOC(=O)C1=CC[C@@H](c2ccccc2)N(S(=O)(=O)c2ccc(C)cc2)[C@H]1c1ccccc1I`, for which the composite z-score was determined as 0.748.

Regarding `[N-]=[N+]=Nc1ccccc1[C@@H]1OC(c2ccc(OCCCO)cc2)=N[C@]1(CCS(=O)(=O)c1ccccc1)C(=O)NCC(O)CO` (some centres not stated), the composite z-score was 0.649.

`N#Cc1ccc(NN2C(C(O)C3CC=CCC3)C=CC3C(=O)N(c4ccccc4)C(=O)C32)cc1` (configuration not stated) returned a composite z-score of 0.452.

For `CC(C)C[C@@H]1NC(=O)[C@@]23C(=O)N[C@@H](Cc4ccccc4)C2[C@H](C)[C@@]2(C)O[C@H]2C3/C=C/C/C=C\CNC(=O)CNC1=O` (some centres not stated), the composite z-score came to 0.0471.

The compound `COc1ccc([Si](C)(C)[C@H]2[C@H](CC(=O)N3CCC[C@H]3CO)O[C@@]3(C(=O)N(Cc4ccc(N5CCCCC5=O)cc4)c4ccccc43)[C@@H]2C)cc1` came in with a composite z-score of 0.0516.

For the compound `C=CCC(OC(C)=O)[C@@H]1[C@@H](N(Cc2cccc3ccccc23)C(=O)Cc2ccc(OC)cc2)c2cc(OCCCO)ccc2N1C(=O)c1ccc2ccccc2c1` (some centres not stated), the composite z-score is -0.0588.

Take `NC(=O)NCC#Cc1ccc2c(c1)[C@]1(C(=O)N2)[C@H](c2ccc(OCCO)cc2)N2[C@H](c3ccccc3)[C@H](c3ccccc3)OC(=O)[C@H]2[C@@H]1C(=O)O`: the composite z-score is -0.23.

For the compound `O=C1O[C@H](c2ccccc2)[C@H](c2ccccc2)N2[C@H]1[C@@H](C(=O)N1CCN(c3ncccn3)CC1)[C@]1(C(=O)Nc3ccc(C#CCCO)cc31)[C@H]2c1ccc(O)cc1`, the composite z-score came out at 0.608.

Compound `C=C(CCCC)/C(=C/C[C@H](OC(=O)c1ccncc1)c1cccc(OCCO)c1)c1cnc2ccccc2c1` returned a composite z-score of 0.423.

`O=C(N1CCOCC1)[C@@]1(Cc2ccccc2)COC(c2ccc(OCCCO)cc2)=N1` came in with a composite z-score of 0.872.

Consider `C=CCC(OC(C)=O)[C@@H]1[C@@H](N(Cc2ccc(-c3cccc(C(F)(F)F)c3)o2)C(=O)c2ccc(-c3ccccc3)cc2)c2cc(OCCCO)ccc2N1C(=O)c1ccc2ccccc2c1` (some centres not stated), for which the composite z-score is -0.376.

For `[N-]=[N+]=NCc1ccccc1[C@@H]1OC(c2ccc(OCCCO)cc2)=N[C@]1(Cc1ccccc1N=[N+]=[N-])C(=O)NCC(O)CO` (some centres not stated), the composite z-score came to 0.695.

Take `CCCNC(=O)[C@@]1(c2ccc([N+](=O)[O-])cc2)CC(=O)N(C(C)C)[C@@H]1c1ccc(CO)cc1`: the composite z-score turned out to be 0.188.

For the compound `CC(C)N1C(=O)C[C@@](C(=O)NCCN2CCOCC2)(c2ccc([N+](=O)[O-])cc2)[C@H]1c1ccc(CO)cc1`, the composite z-score came out at 1.24.

As for `CCCC[C@H]1OB(O)C[C@H]2C1=C(COc1ccccc1)C[C@H]1C(=O)C=CC(=O)[C@H]12`, the composite z-score was -0.317.

As to `CC(C)[Si](C#CCCc1ccccc1)(O[C@H](c1ccccc1)c1cn(Cc2ccccc2)nn1)C(C)C`, the composite z-score stood at 0.0218.
